The values that follow come from PubChem BioAssay AID1159506 (National Center for Advancing Translational Sciences (NCATS), 2015).

Whole data set: some 59,000 sequences, median the read-out near -0.00055, cut for the lowest 2% near -2. Many of the other results were omitted from the sample, so the lowest values are more common in it than they were.

The test can be described thus: Identification of proteins required for the processing of the EWS-FLI1 nascent transcript.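 Further: robust z of luciferase light less the median z of siRNAs with the same seed.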 The conditions noted are these: TC32 Ewing sarcoma NR0B1-luc vs CMV-luc (EWS-FLI1 target promoter against control promoter), 48 h; screened at 20 nM (by protocol). The method in brief:
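TC32 Ewing sarcoma cells carrying NR0B1-promoter or CMV-promoter luciferase reporters were reverse-transfected with single siRNAs at 20 nM, three per gene genome-wide. Luminescence was read after 48 h and normalized to non-targeting controls.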
Regarding UCCCAUACCAUCCACAGUG against SGCZ, the seed-corrected z-score was 0.248.
For UAAACAGGCACGAAGCUUC against RPAIN the value was -0.43; for UCCCGGGACAGCAUGUAGU against USP17L9P, 0.146.
In turn, UAAUUGAGUUUCUAAAGUG against CDKAL1 returned a seed-corrected z-score of -0.809.
For AAGUCUACAAGUGAUCUCU against ATP6V0E2-AS1 the value was -2.23.
For UUGGGCAUAAUGGAAGCUG against EIF2B2 the value was -1.39.
With UAACAUCUUGGAGCACUAC against CCDC54 the figure was -0.239.
As for AAAGGCUUAAUUUUUACCU against TOMM7, the seed-corrected z-score worked out at 1.3.
With UAUGAUACACUGGUAGGGU against ZNF684, the seed-corrected z-score is -2.38.
UCUAGAGUUAGGGUAUCUG against ARMC5 yielded a seed-corrected z-score of 0.117.
With AAAAGUAUUACAAAAAGUG against MYOD1 the figure was -0.532; with AAAGUAGCAUCGUCUGUCU against GSC, 0.704; with UCAGGGCAUAGAUAAGUGG against OR10W1, -2.86.
For AUCUUUCGAACUACAAUUG against PSME4 the value was 1.14; for UUGGAAUACAUUGCCGUUC against SSR1, -0.807; for UCUCUAAACAGGUCCCAAG against PDX1, 0.0859.
With UUCGGUUGAACCUUGUCUG against ORC2 the figure was -0.39.
Take UCUAAUACAAGGUUCAUAU against SNRPEP2: the seed-corrected z-score was -2.56.
For UAAUUGUGACACUUGUUCC against TSLP the value was -1.67; for AACAUCACCAAAUAGCUGG against LIMS1, 0.191.
For UAGGUUGUGAAUGUGGUCG against FBXL8 the value was -3.1.
With AUGGGUUCCAGCAACAAUC against TMEM65 the figure was 0.797.
As for AAGACUAUAAAUCAUGUAG against LMBRD1, the seed-corrected z-score is -0.385.
For UCUUAUCCAAGGGACCAGC against MED1, the seed-corrected z-score is -0.541.
With UUAGAUACAGGUAUGAACA against OR4C45 the figure was 0.478.
With UUAGCUGCAACUGGAAGGU against TEX13B the figure was -3.82; with UUAGCAGCUUGUUAAUUUC against ISY1, -0.616.
Turning to UAGUAUGCGGUGGUGAUGG against RAB3A, the seed-corrected z-score is -0.77.
For UCUAGACCUAUGGACAGUC against WDFY2 the value was -0.0809.
With AUGGAUUCUUCAAUCGUCC against SMARCAD1 the figure was 0.8; with UCUGUUGUUAGCACACGUC against NID1, -0.891; with UUUGUGAUAGACUUCUUUC against CFAP126, 1.14.
Sequence UUGAAUAGGAAGAGUAUCC against OMA1 had a seed-corrected z-score of 1.31.
With UUCCUUAGAAACUGCAUAC against JMY the figure was -0.827; with UUUGUGUCCACCGUUAUAA against EVPLL, 0.153; with AGUUUAUACAUUCUUUUCC against SPTLC1, -0.145.
For UUUGGUGCAAAGUCCAUGC against SKIV2L the value was -2.51; for UUCACGGUCACAUUGCGCG against MAG, -0.22; for UUCUUAUCAAGAAUAGUCC against PTER, -0.285.
The sequence UCUAUGUCGGGAUCGGUGC against LINC00467 returned a seed-corrected z-score of 0.416.
For AAAGAAGGAAUUGAGAUUC against RAPGEF3, the seed-corrected z-score was 0.508.
With UUUCAAUCUUGUCUGAGGC against COX11 the figure was -0.764; with UCCAAGGUCAGUGUGAUCC against ZDHHC23, 0.574.
Take UGACUUCACAUGGACUACG against IDH3B: the seed-corrected z-score is -2.07.
With UUUGAAAUCAACAUAGAGG against LINC00574, the seed-corrected z-score is -0.00543.
With UAGUGAUAGAUACUGUUCC against HGF the figure was -0.568; with AGUUGAAUAAGAAAGUACC against MTM1, 1.55; with UCAAAGGUCACGGUCAGGA against PRDM15, -1.
For UUAAUCUUCAUCGUAAUAG against ZPLD1 the value was -0.649; for AACGGUAGAAGCUGCAUGC against NOP58, -1.46.
For UCCAGUGCAAUGACUCUUG against ZNF114 the value was -2.45; for AUUCUUAAACGUGAUUUCC against NICN1, 0.117; for UAGCGAAUCUGUAAGCUGC against MLLT10, -0.471.
UUUUGAUGCUGUCUACAGG against METTL2B displayed a seed-corrected z-score of -1.55.
For UUACCUAUCCCUGAGACAC against MICAL2 the value was 0.383; for UCCUCUGCGAAGUUCUUGG against PANX2, -2.24; for UCCAUGAGCGCAAUCAUGC against CAPN3, 0.116.
With UCUUCUUCACGAGUUGAGG against GPRC5A the figure was -0.133.
For UGAGUCAAUGAUGCGCUUC against SFN the value was 2.54; for AAAUGUACUCGAUCCCAUG against CPA5, -2.65.
Consider UGCGCUUACGCUUCUUACC against HIST1H2BB, for which the seed-corrected z-score is -0.822.
For UACAAGCCCAGUUGAGAUC against DSTNP4 the value was -0.547; for UGUGGAUGCGGCGAUGUUC against ZNF574, 0.836; for AAGCGGAAAAUCUUGAUGC against SLC26A2, 0.168.
With AUCUGGUUGCUUUUUAUCC against FAM60A the figure was -3.49; with UUAGCUGCCUGGAUAAGCG against CTNNA2, -0.541.
For AUAGGGCACAUCUUGUAGG against CSDC2 the value was 0.0846.
For the sequence UUGGUGUUGGGCAACUUGU against HOXB4, the seed-corrected z-score is 0.286.
As for UGAGAUGAACUGAUCUUGC against OR10W1, the seed-corrected z-score came out at 0.324.
UUUCAUCUCAUCGAGGAAG against LDOC1: the seed-corrected z-score is -2.02.
For AUAGAGCCCAUUAUGCUUU against PSG11 the value was -1.42.
For UUAACCGAUAUAUCCAUGG against LRRTM4 the value was 0.0172; for UAAGUUGUGAUGAUAGGUU against ZNF98, -0.0973; for UGCCUUUGGAGGAUCUGCG against HLA-F, -0.923.
With UGUAGUACACUCUUGUUCU against GOLGA8G the figure was -0.318.
For the sequence UAUUCUGUAGGCUCAAAAC against KRTAP4-11, the seed-corrected z-score was -3.43.
With AUAGUGACCACCCUCAAUC against SPTA1 the figure was 0.293; with AAAUAGUUCUCAGUCAUUC against RBM38, 0.473.
For AUGGGAGUCACAACAGUGU against OR10A5 the value was -9.99.
With UCCGUCGUCAGAAAGAUGC against DGCR2 the figure was 0.0908.
Sequence UUCAAUAUCAUUCCGAGGC against C6orf62 registered a seed-corrected z-score of 0.77.
In turn, AUAGGUUUCAGAGAGGUGU against CA1 yielded a seed-corrected z-score of 0.901.
In the case of ACUUGUAACAGAUCAGCUC against TKFC, the seed-corrected z-score was 0.791.
For AUACGUGAUACUUCCCUCC against MS4A13 the value was -1.19.
